# Reference: PubChem BioAssay (NCI)
# “And” between values parts separate entries of the source, which are not always exact repeats. Equal entries are not always repeated. Compounds without any hit were thinned out: in the full panel of roughly 83,000, 20% have a hit.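 Activity criterion: percent growth below 10, measured after cells in 96-well plates were exposed to a single compound concentration for 48 hours.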 The source made the active and inactive calls.
# Tested on: MDA-MB-468 breast
# Test: NCI-60 one-dose screen, 48 h (100 = growth as untreated, 0 = no growth, -100 = all killed)
# Settings: 10 µM unless noted
row,SMILES,growth
1,CCN(Cc1ccccc1)C1CCN(Cc2cc(Br)ccc2O)CC1,25.5% (inactive)
2,COc1cc(-c2[nH]ncc2Nc2ccc(Cl)cc2)cc(OC)c1OC,55.7% (inactive)
3,NNC(=O)CNC(=O)Nc1n[nH]c(=S)s1,111% (inactive)
4,C#CC[C@@H]1C[C@]2(C)[C@H]3CC=C4[C@H]5[C@@H](C)[C@H](C)CC[C@]5(C(=O)NCCCCN)CC[C@@]4(C)[C@]3(C)CC[C@H]2C(C)(C)[C@H]1OC(C)=O,81% (inactive)
5,CCCCCCCCCCCCCCCC[N+](C)(CCO)Cc1cnc[nH]1 (stereo not given),-16% (active)
6,COc1cccc2c1C(=O)c1c(O)c3c(c(O)c1C2=O)CC(O)(/C(C)=N/NC(=O)CCCCC(=O)N/N=C(\C)C1(O)Cc2c(O)c4c(c(O)c2C(OC2CC(N)C(O)C(C)O2)C1)C(=O)c1c(OC)cccc1C4=O)CC3OC1CC(N)C(O)C(C)O1 (stereo not given),-1.37% [5 µM] (active)
7,Cc1ccc(NC(=O)CNc2cc(C(N)=O)cc(F)c2C)c(Cl)c1,105% (inactive)
8,Cc1ccc(Cn2c(N3CCC(C(=O)NCc4cccs4)CC3)nc3ccccc32)cc1,95.3% (inactive)
9,COc1ccc(OC)c(NC(=O)c2cc3oc4ccccc4c3cc2O)c1,96.9% (inactive)
10,O=C1c2ccccc2C(=O)c2cc(Cn3cc[n+](Cc4ccc5ccccc5c4)c3)ccc21,-32.2% (active)
11,OC(c1ccccc1)c1ccccn1 (stereo not given),103% (inactive)
12,Cc1ccc(C(=O)Nc2ccc(CN3CCN(C)CC3)c(C(F)(F)F)c2)cc1C#Cc1cnc(N)c2ccc(C#N)cc12,34.9% (inactive)
13,CC(=O)N1N=C(c2cccc(-n3cccc3)c2)CC1c1cccc(F)c1 (stereo not given),90.4% (inactive)
14,CCN(CC)CCOC(=O)C(c1ccccc1)(c1ccccc1)C(C)C,80% (inactive)
15,c1ccc2nc(-c3ccc4ccccc4n3)ccc2c1,78.9% (inactive)
16,CN(C)c1nc(N)c2nccnc2n1,115% (inactive)
17,COc1cc(C2CC(c3ccc4c(c3)OCO4)=NN2C(C)=O)cc(OC)c1OC (stereo not given),-26.8% (active)
18,Cc1c(C)c(N2C(=O)C=CC2=O)c(C)c(C)c1N1C(=O)C=CC1=O,96.5% (inactive)
19,Oc1ccc(Cc2ccc(O)c3ncccc23)c2cccnc12,-16% (active)
20,O=C(Nc1ccccc1Cl)c1c[nH]c(=O)c(-c2ccc(N3CCCOC4(CC4)C3)cc2)c1,9.39% (active)

row,SMILES,growth
1,CC(C)Cc1ccc(C(C)C(=O)NCc2ccc(Cn3c(=O)sn(CCCCl)c3=O)cc2)cc1 (stereo not given),80.8% (inactive) and -83.8% (active)
2,CCc1ccc(-c2nnc(COc3ccc(-c4nc5ccccc5[nH]4)cc3OC)o2)cc1,86.9% (inactive)
3,COc1cccc(C2C(C#N)=C(N)Oc3cc4c(cc32)OCO4)c1 (stereo not given),2.26% (active)
4,O=CN1N=C(c2ccc(F)cc2)CC1c1cccc(Nc2ccnc3cc(C(F)(F)F)ccc23)c1 (stereo not given),29.2% (inactive)
5,COc1ccc(/C(C)=C(\c2ccc(Cl)cc2)c2ccc(OCCN3CCCCC3)cc2)cc1,55.5% (inactive)
6,CCCCCC(C)(CC(=O)O)CC(=O)O,95.3% (inactive)
7,COc1cc(C2C(C#N)=C(N)OC3=C2C(=O)c2ccccc2C3=O)cc(OC)c1O (stereo not given),106% (inactive)
8,Cc1ccc(C(=O)c2ccc(CC(=O)N/N=C/c3ccccc3O)n2C)cc1,81.1% (inactive)
9,O=C(Nc1ccc(C23CC4CC(CC(c5ccccc5)(C4)C2)C3)cc1)c1cccs1,38.6% (inactive)
10,O=C(NNc1ccc(-c2ccccc2)nn1)c1ccccc1,103% (inactive)
11,Cc1cn(-c2cccc(NC(=O)c3ccc(C)c(Nc4nccc(-c5cccnc5)n4)c3)c2)cn1,-41.4% (active)
12,COc1ccc(NC(=O)c2ccccc2-c2ccccc2)c(C(N)=O)c1,27.3% (inactive)
13,Cc1ccc(NC(=O)CSc2nnc3n(Cc4ccccc4)c(=O)c4c(C)c(C(N)=O)sc4n23)cc1,107% (inactive)
14,COP(=O)(OC)c1nnn(-c2cccc([N+](=O)[O-])c2)c1C,120% (inactive)
15,CCOC(=O)COc1ccc2c(c1)O/C(=C\c1ccc(O)cc1)C2=O,91.9% (inactive)
16,c1ccc2[nH]c(-c3ccc(Nc4nc(N5CCCCC5)nc(N5CCOCC5)n4)cc3)nc2c1,-3.66% (active)
17,N=c1ccn2c(n1)OC1C(O)C(CO)OC12 (stereo not given),6.2% (active)
18,CC/C(=C(\c1ccc(OCCN2CCCCCCC2)cc1)c1ccc(OC(=O)C2CCCCC2)cc1)c1ccc(Cl)cc1,114% (inactive)
19,Cc1cnc(C(=O)Nc2nc3ccc(S(=O)(=O)Nc4ccc(C(C)(C)C)cc4)cc3[nH]2)cn1,-11.4% (active)
20,CCCCCCCCCCCCCCCCN=C(CC(=O)O)C(=O)O,95.2% (inactive)
